Source: PubChem BioAssay AID493244 (The Scripps Research Institute Molecular Screening Center, 2011)
The whole screen tested about 340,000 compounds, of which about 390 (0.11%) were called active. Many of the other results were omitted from the sample, so actives are more common in it than they were. Values without a mark were called inactive.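 How the source made its calls: active means inhibition above the mean inhibition of all tested compounds plus 3 SD (cut at about 17% in these data); inactive means the rest.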

target: Troponin I, cardiac muscle (Homo sapiens) + Troponin T, cardiac muscle (Homo sapiens) + Troponin C, slow skeletal and cardiac muscles (Homo sapiens) (UniProt P19429+P45379+P63316); assay: calcium desensitizers of cardiac thin filaments – biochemical, IANBD-TnC fluorescence, EC70 calcium, primary screen (AID 493244); conditions: IANBD-labeled cardiac RTF, Ca2+ fluorescence; at 7.15 µM; hits give high values;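 further: assay run at fixed EC70 calcium of 1.6 mM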

First: O=C(N/N=C/c1ccccc1O)/C(=C/c1ccccc1)CCO
Second: COc1ccc(/C=C(/NC(=O)c2ccccc2)C(=O)Nc2cccc(C(=O)O)c2)cc1
The inhibition of the first is higher: -2.95% for the first, -3.42% for the second.

First: Cn1cnc([N+](=O)[O-])c1Sc1ccccc1
Second: Cc1ccc(CNC(=O)Cc2cn(C)c3ccccc23)cc1
The inhibition of the first is higher: 7.04% for the first, -0.42% for the second.

Going from CCOC(=O)C(C)Oc1cccc2c(=O)n(CC(=O)NCCc3ccc(OC)c(OC)c3)ccc12 (stereo not given) to COc1ccc(CCNC(=O)COC(=O)c2ncc(Cl)c(Cl)c2Cl)cc1OC, the inhibition rises from -4.75% to 4.89%.

Compared with Cc1ccc(NC2=C(Cl)C(=O)OC2OC(=O)c2ccccc2C)cc1 (stereo not given), COc1cccc2cc(C(=O)NCc3ccc(C)cc3)c(=N)oc12 is lower in inhibition: 5.74% for the first, 0.64% for the second.

Going from CCc1ccc(N2CC(C(=O)Nc3ccc(S(=O)(=O)Nc4nccs4)cc3)CC2=O)cc1 (stereo not given) to O=C(COC(=O)c1ccc(NS(=O)(=O)c2cccs2)cc1O)Nc1ccc(F)cc1, the inhibition falls from 10.1% to -3.11%.

Compared with CSCC[C@H](NC(=O)N1CCn2c1nc1ccccc12)C(=O)NC1CCCCC1, CC(C(=O)NC1CCCCC1)N1C(=O)c2cccc3cccc1c23 (stereo not given) is higher in inhibition: -6.71% for the first, 5.31% for the second.

Going from COc1cc(C(=O)N(C)Cc2cccc(OC)c2OC)ccc1OCC(=O)Nc1cccc(C(F)(F)F)c1 to COc1ccccc1S(=O)(=O)NCc1ccc(C(=O)N(C)Cc2ccc(F)cc2)cc1, the inhibition falls from 6.06% to 4.86%.

Compared with Cc1cc(C)nc(Nc2n[nH]c(-c3ccccc3N)n2)n1, Cc1ccc(-n2c(=O)c(C#N)cc3c(=O)n4ccccc4nc32)cc1C is lower in inhibition: 2.72% for the first, -2.12% for the second.

Going from CC(C)(C)c1ccc(C(CC(=O)O)NS(=O)(=O)Cc2ccccc2)cc1 (stereo not given) to CN(c1ccccc1)S(=O)(=O)c1cccc(NC(=O)Cc2ccc(Cl)cc2)c1, the inhibition rises from -9.83% to 11.1%.

Going from Cc1ccc(S(=O)(=O)Cn2nnnc2CN2CCN(Cc3ccc4c(c3)OCO4)CC2)cc1 to Cc1ccc(CSc2ccc(S(=O)(=O)N3CCCCC3)cn2)cc1, the inhibition rises from -16.1% to -3.54%.

Going from COc1ccc(S(=O)(=O)NC(C)c2ccccc2)cc1C(=O)N1CCCCC1 (stereo not given) to CC(NC(=O)COC(=O)C1CCN(S(=O)(=O)c2ccccc2C(F)(F)F)CC1)c1ccccc1 (stereo not given), the inhibition falls from -3.2% to -5.89%.

Going from O=C1c2ccccc2C(Nc2ccc3c(c2)OCCO3)N1Cc1ccco1 (stereo not given) to O=S(=O)(c1ccccc1)c1nc(Cc2ccccc2)oc1N1CCOCC1, the inhibition falls from 0.13% to -3.71%.

Compared with CC(C)c1cc(C(=O)N/N=C/c2ccoc2)c(O)c(C(C)C)c1, COC(=O)Cc1c(O)ccn(Cc2cccc(C(F)(F)F)c2)c1=O is higher in inhibition: -3.15% for the first, 1.28% for the second.

First: Cc1cc(S(=O)(=O)NC2CCCC2)ccc1-n1cnnn1
Second: O=C(NCCC1CCCCN1S(=O)(=O)c1ccc(F)cc1)C(=O)NC1CC1 (stereo not given)
The inhibition of the first is lower: -17.6% for the first, -3.06% for the second.

First: CCc1noc(C)c1C(=O)Oc1ccc(N(C)S(=O)(=O)c2ccc(C)c(C)c2)cc1
Second: COc1ccc(C)cc1S(=O)(=O)N(CC(=O)Nc1cccc([N+](=O)[O-])c1)c1ccc(C)cc1
The inhibition of the first is higher: 0.79% for the first, 0.11% for the second.

Going from Cc1cc(C)n(Cc2cnc(N3CCOCC3)s2)n1 to CC1CN(S(=O)(=O)c2cccc(C(F)(F)F)c2)CN1C(=O)N1CCOCC1 (stereo not given), the inhibition falls from 9.55% to 9.08%.

Compared with O=C(C[n+]1cc(-c2ccc(Cl)c(Cl)c2)n2c1CCC2)c1cccs1, Cc1ccc(S(=O)(=O)N(CC(=O)N2CCc3ccccc3C2)c2cccc(Cl)c2)cc1 is lower in inhibition: 0.83% for the first, -9% for the second.

Going from CCCCOc1ccc(C(=O)NCC(=O)OCC(=O)N2CCN(S(=O)(=O)c3ccc(C)cc3C)CC2)cc1 to Cc1ccc(C(=O)OCC(=O)NCc2cc(C)c(O)c(C)c2)cc1S(=O)(=O)N1CCCCC1, the inhibition rises from -7.59% to 0.34%.

Compared with CCNC(=S)NCC, O=C(NCCC1CCCCN1S(=O)(=O)c1ccc(Cl)cc1)C(=O)NCc1ccco1 (stereo not given) is lower in inhibition: -5.85% for the first, -6.03% for the second.

Going from Cc1c(Cl)c([N+](=O)[O-])nn1CC(=O)NCC1CCCO1 (stereo not given) to Cc1cc(CNC(=O)C2CCC(=O)N(CCc3ccc(Cl)cc3)C2)no1 (stereo not given), the inhibition rises from -4.95% to 1.17%.

First: Cc1nc2ccc(S(=O)(=O)NCC(=O)O)cc2s1
Second: Cc1ccc(CN2CC(C(=O)NNC(=O)Cn3ccc(C(F)(F)F)n3)CC2=O)cc1 (stereo not given)
The inhibition of the first is higher: -1.72% for the first, -7.66% for the second.

Compared with COc1ccc(C(=O)NC2CC2)cc1OC1CCN(C/C=C/c2ccccc2)CC1, COc1ccc(CSc2nnnn2-c2ccc(O)cc2)cc1F is lower in inhibition: 0.64% for the first, -11.7% for the second.

First: C[C@]12CCC(=O)C=C1C=CC1C2CC[C@@]2(C)C1CC[C@@]21CCC(=O)O1 (stereo not given in full)
Second: NC(=O)C1(Nc2ccc([N+](=O)[O-])cc2)CCCC1
The inhibition of the first is higher: 2.44% for the first, 1.13% for the second.

In the case of O=c1oc2ccc(C#CC3(O)CCCCC3)cc2cc1-n1cc(-c2ccsc2)nn1, the inhibition is reported as 3.02%.

O=c1ccc2c(-c3ccccc3S(=O)(=O)O)c3ccc(O)c(O)c3oc-2c1O was tested, and the inhibition was 141% (active).
Cc1ccc(S(=O)(=O)N(CC(=O)Nc2cccc([N+](=O)[O-])c2)Cc2ccc(Cl)cc2)cc1 was tested, and the inhibition was 18.4% (active).
COc1cccc(CNC(=O)C(=O)NCCC2CCCCN2S(=O)(=O)c2ccc(C)cc2)c1 (stereo not given) was tested, and the inhibition was 18.4% (active).
